Data as given in ChEMBL document CHEMBL1961873, “Compounds: GSK PKIS; Assays: Nanosyn kinase panel” (2012).

Molecular target: Ephrin type-A receptor 2 (Homo sapiens) (UniProt P29317)
Conditions: at 0.1 µM

Ephrin type-A receptor 2 (Homo sapiens), sequence (P29317 whole entry): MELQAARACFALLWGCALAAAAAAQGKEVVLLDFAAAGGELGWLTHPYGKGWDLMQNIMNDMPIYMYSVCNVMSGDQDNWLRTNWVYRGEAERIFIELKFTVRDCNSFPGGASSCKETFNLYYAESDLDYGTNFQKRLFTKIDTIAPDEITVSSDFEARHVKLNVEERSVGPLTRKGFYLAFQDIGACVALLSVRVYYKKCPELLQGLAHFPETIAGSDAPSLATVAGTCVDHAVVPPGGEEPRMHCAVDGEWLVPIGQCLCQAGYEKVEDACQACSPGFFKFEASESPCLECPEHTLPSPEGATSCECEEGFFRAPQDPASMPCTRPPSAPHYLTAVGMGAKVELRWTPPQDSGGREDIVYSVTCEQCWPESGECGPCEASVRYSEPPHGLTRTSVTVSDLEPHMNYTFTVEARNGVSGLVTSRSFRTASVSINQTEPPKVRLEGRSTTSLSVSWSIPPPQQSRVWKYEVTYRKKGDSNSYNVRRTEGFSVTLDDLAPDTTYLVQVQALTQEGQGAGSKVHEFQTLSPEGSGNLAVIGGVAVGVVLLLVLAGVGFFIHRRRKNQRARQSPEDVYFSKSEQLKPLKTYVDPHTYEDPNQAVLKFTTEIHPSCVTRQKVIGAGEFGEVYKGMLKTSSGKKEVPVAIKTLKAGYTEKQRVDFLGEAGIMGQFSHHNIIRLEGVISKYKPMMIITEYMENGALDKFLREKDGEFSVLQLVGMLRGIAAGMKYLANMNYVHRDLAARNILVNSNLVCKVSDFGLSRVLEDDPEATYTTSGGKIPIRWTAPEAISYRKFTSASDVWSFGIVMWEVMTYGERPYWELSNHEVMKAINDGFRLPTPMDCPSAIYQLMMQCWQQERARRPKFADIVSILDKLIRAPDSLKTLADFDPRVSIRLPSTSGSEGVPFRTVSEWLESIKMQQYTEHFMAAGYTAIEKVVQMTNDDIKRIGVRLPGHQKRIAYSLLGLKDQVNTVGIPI

Structure (SMILES)	inhibition
Fc1ccc(-c2cc(-c3c[nH]nc3-c3ccccn3)ccn2)cc1	1.25%
Clc1ccc(-c2nn3ncccc3c2-c2ccnc(Nc3ccccc3)n2)cc1	-1.33%
CC1=C(C(=O)Nc2cc(Cl)c3[nH]ncc3c2)C(c2ccc(C(F)(F)F)cc2)CC(=O)N1 (stereo unspecified)	-2.83%
CC(C)(CO)CNC(=O)c1ccc2c(c1)/C(=N/Nc1ccc(S(N)(=O)=O)cc1)C(=O)N2	-2.4%
COc1cccc(-c2c[nH]c3c(N/N=C/c4ccncc4)ncnc23)c1	3.62%
Cc1ccc(O)cc1Nc1ccnc2cc(-c3ccccn3)ccc12	34.4%
Cc1cccc2c1NC(=O)/C2=N\Nc1ccc(S(N)(=O)=O)cc1	2.85%
CN1CCC(n2cnc(-c3ccc(F)cc3)c2-c2ccnc(Nc3ccccc3)n2)CC1	0.44%
COc1ccc2[nH]c3c4[nH]c5ccc(OC)cc5c4c4c(c3c2c1)C(=O)NC4=O	2.52%
CNC(=O)c1cncc(/C=C/c2ccccc2Cl)c1	3.31%
COC(=O)Nc1nc2ccc(Oc3ccc(NC(=O)Nc4cccc(Cl)c4)cc3)cc2[nH]1	7.68%
COc1ccc(-c2cc(-c3c[nH]nc3-c3ccccn3)ccn2)cc1	2.38%
CCn1c(-c2nonc2N)nc2ccccc21	-0.14%
COc1ccc(CNC(=O)c2ccc(-c3cc(-c4nnc(C)o4)ccc3C)cc2)cc1	2.44%
Fc1cccc(COc2ccc(Nc3ncnc4sc(-c5ccco5)cc34)cc2Cl)c1	2.14%
CCn1c(-c2nonc2N)nc2c(C#CC(C)(C)O)ncc(OC3CCNCC3)c21	1.52%
CNC(=O)c1cc(-c2ccc(F)cc2)cc(-c2ccc(S(=O)(=O)N3CCCC3)cc2)c1N	-2.99%

Structure (SMILES)	inhibition
COc1cc(N2CCN(C(C)C)CC2)ccc1Nc1nc(Nc2ccc(F)cc2C(N)=O)c2cc[nH]c2n1	0.87%
CCn1c(-c2nonc2N)nc2cnc(Oc3cccc(NC(=O)c4ccc(N(C)C)cc4)c3)cc21	-2.08%
COc1ccc2c(-c3ccnc(Nc4cccc(OC(F)(F)F)c4)n3)cnn2n1	1.21%
NS(=O)(=O)c1ccc(N/N=C2\C(=O)Nc3ccc4ncccc4c32)cc1	1.99%
O=C(Nc1n[nH]c2cc(-c3ccc(F)cc3)ccc12)C1CC1	-2.34%
c1cc(-c2cnn3nc(N4CCOCC4)ccc23)nc(NC2CC2)n1	2.12%
CCc1nn2ncccc2c1-c1ccnc(NC2CC2)n1	0.52%
CN1CCC(n2cnc(-c3ccc(F)cc3)c2-c2ccnc(N)n2)CC1	0.47%
COc1ccc(-c2cc3c(N)ncnc3o2)cc1	-3.93%
COc1ccc(-c2oc3ncnc(N)c3c2-c2ccc(NC(=O)Nc3cc(C(F)(F)F)ccc3F)cc2)cc1	87.9%
COc1cc(Nc2nccc(Nc3ccc4c(C)n[nH]c4c3)n2)cc(OC)c1OC	28%
COC(=O)c1sc(-n2cnc3cc(OC)c(OC)cc32)cc1OCc1ccccc1C(F)(F)F	2.23%
N#Cc1c(NC(=O)c2ccc(F)cc2)sc2c1CCCC2	-2.58%
NS(=O)(=O)c1ccc(Nc2ncc(-c3ccccc3)o2)cc1	2.66%
CCn1cc(-c2ccnc3[nH]ccc23)c(-c2cccc(NC(=O)Nc3ccc(OCc4ccccc4)cc3)c2)n1	1.83%
c1ccc(-c2nc3n(c2-c2ccc4c(c2)OCO4)CCC3)nc1	-2.56%

Molecular target: Ephrin type-A receptor 2 (Homo sapiens) (UniProt P29317)
Conditions: at 1 µM

Structure (SMILES)	inhibition
Fc1ccc(-c2cc(-c3c[nH]nc3-c3ccccn3)ccn2)cc1	0.94%
Clc1ccc(-c2nn3ncccc3c2-c2ccnc(Nc3ccccc3)n2)cc1	2.12%
CC1=C(C(=O)Nc2cc(Cl)c3[nH]ncc3c2)C(c2ccc(C(F)(F)F)cc2)CC(=O)N1 (stereo unspecified)	-2.1%
CC(C)(CO)CNC(=O)c1ccc2c(c1)/C(=N/Nc1ccc(S(N)(=O)=O)cc1)C(=O)N2	-2.69%
COc1cccc(-c2c[nH]c3c(N/N=C/c4ccncc4)ncnc23)c1	14.6%
Cc1ccc(O)cc1Nc1ccnc2cc(-c3ccccn3)ccc12	80.2%
Cc1cccc2c1NC(=O)/C2=N\Nc1ccc(S(N)(=O)=O)cc1	3.42%
CN1CCC(n2cnc(-c3ccc(F)cc3)c2-c2ccnc(Nc3ccccc3)n2)CC1	0.04%
COc1ccc2[nH]c3c4[nH]c5ccc(OC)cc5c4c4c(c3c2c1)C(=O)NC4=O	0.85%
CNC(=O)c1cncc(/C=C/c2ccccc2Cl)c1	2.6%
COC(=O)Nc1nc2ccc(Oc3ccc(NC(=O)Nc4cccc(Cl)c4)cc3)cc2[nH]1	41.2%
COc1ccc(-c2cc(-c3c[nH]nc3-c3ccccn3)ccn2)cc1	1.07%
CCn1c(-c2nonc2N)nc2ccccc21	0.64%
COc1ccc(CNC(=O)c2ccc(-c3cc(-c4nnc(C)o4)ccc3C)cc2)cc1	2.41%
Fc1cccc(COc2ccc(Nc3ncnc4sc(-c5ccco5)cc34)cc2Cl)c1	1.92%
CCn1c(-c2nonc2N)nc2c(C#CC(C)(C)O)ncc(OC3CCNCC3)c21	0.34%
CNC(=O)c1cc(-c2ccc(F)cc2)cc(-c2ccc(S(=O)(=O)N3CCCC3)cc2)c1N	-1.92%

Structure (SMILES)	inhibition
COc1cc(N2CCN(C(C)C)CC2)ccc1Nc1nc(Nc2ccc(F)cc2C(N)=O)c2cc[nH]c2n1	-0.92%
CCn1c(-c2nonc2N)nc2cnc(Oc3cccc(NC(=O)c4ccc(N(C)C)cc4)c3)cc21	-3.39%
COc1ccc2c(-c3ccnc(Nc4cccc(OC(F)(F)F)c4)n3)cnn2n1	2.29%
NS(=O)(=O)c1ccc(N/N=C2\C(=O)Nc3ccc4ncccc4c32)cc1	9.56%
O=C(Nc1n[nH]c2cc(-c3ccc(F)cc3)ccc12)C1CC1	-1.62%
c1cc(-c2cnn3nc(N4CCOCC4)ccc23)nc(NC2CC2)n1	0.18%
CCc1nn2ncccc2c1-c1ccnc(NC2CC2)n1	0.58%
CN1CCC(n2cnc(-c3ccc(F)cc3)c2-c2ccnc(N)n2)CC1	-0.42%
COc1ccc(-c2cc3c(N)ncnc3o2)cc1	-2.53%
COc1ccc(-c2oc3ncnc(N)c3c2-c2ccc(NC(=O)Nc3cc(C(F)(F)F)ccc3F)cc2)cc1	95.7%
COc1cc(Nc2nccc(Nc3ccc4c(C)n[nH]c4c3)n2)cc(OC)c1OC	71%
COC(=O)c1sc(-n2cnc3cc(OC)c(OC)cc32)cc1OCc1ccccc1C(F)(F)F	3.86%
N#Cc1c(NC(=O)c2ccc(F)cc2)sc2c1CCCC2	-2.61%
NS(=O)(=O)c1ccc(Nc2ncc(-c3ccccc3)o2)cc1	3.5%
CCn1cc(-c2ccnc3[nH]ccc23)c(-c2cccc(NC(=O)Nc3ccc(OCc4ccccc4)cc3)c2)n1	0.05%
c1ccc(-c2nc3n(c2-c2ccc4c(c2)OCO4)CCC3)nc1	-2.85%
